Records with an inconclusive call do not appear. Calls of active or inactive are those of the source. Rule for the calls: active = hit-call score of the fitted dose curve at least 0.9, where 1 is the maximum; inconclusive = response in the unintended direction; inactive = score below 0.9.
These compounds were tested against human Caspase 5 (CASP5), CASP5 (gene 838) (UniProt P51878) (assay: NVS_ENZ_hCASP5: NovaScreen (NVS) Enzymatic Assay for human Caspase 5 (CASP5) (AID 2283137)).
Description: NVS_ENZ_hCASP5 is a biochemical, single-readout assay that uses extracted gene-proteins from E. coli in a cell-free assay. Measurements were taken 2 hours after chemical dosing in a 96-well plate.NVS_ENZ_hCASP5 is one of one assay component(s) measured or calculated from the NVS_ENZ_hCASP5 assay. It is designed to make measurements of enzyme activity, a form of enzyme reporter, as detected with fluorescence intensity signals by Fluorescence technology.Data from the assay component NVS_ENZ_hCASP5 was analyzed into 1 assay endpoint. This assay endpoint, NVS_ENZ_hCASP5, was analyzed in the positive analysis fitting direction relative to DMSO as the negative control and baseline of activity. Using a type of enzyme reporter, loss-of-signal activity can be used to understand changes in the enzymatic activity as they relate to the gene CASP5. Furthermore, this assay endpoint can be referred to as a primary readout, because this assay has produced multiple assay endpoints where this one serves a enzymatic activity function. To generalize the intended target to other relatable targets, this assay endpoint is annotated to the protease intended target family, where the subfamily is cysteine protease.
Binding assays used specific radioligands (tritiated, iodinated) with non-radioactive competitive displacement ligands in agonist or antagonist protocols (as indicated) and various reference compounds and inhibitors to titrate specific binding to receptors and transporters. Most enzyme assays (CYPs, kinases, phosphatases, proteases, HDACs) used recombinant protein and specific substrates (fluorescence mostly, some colorimetric and radioactive) and inhibitors, followed by a biochemical separation of substrate and product. All assays for the biochemical HTS were initially run in duplicate at a single concentration (10 uM for CYP450 assays and 25 uM for all others). Assay-chemical combinations meeting a pre-defined threshold (e.g., 30% inhibition and other criteria defined below) were then run in singleton concentration-response format with maximum concentration of 20 uM for CYPs and 50 uM for all others. Each assay was run with positive and negative controls, and concurrent controls on every plate. The follow-up (secondary) screen tested active chemical-pairs in concentration series, as well as a few additional assays not tested in the primary screen, some selected negative inactives, and several cases re-run in the concentration series for confirmatory purposes.

Sequence of human Caspase 5 (CASP5), CASP5 (gene 838) (P51878 whole entry, looked up): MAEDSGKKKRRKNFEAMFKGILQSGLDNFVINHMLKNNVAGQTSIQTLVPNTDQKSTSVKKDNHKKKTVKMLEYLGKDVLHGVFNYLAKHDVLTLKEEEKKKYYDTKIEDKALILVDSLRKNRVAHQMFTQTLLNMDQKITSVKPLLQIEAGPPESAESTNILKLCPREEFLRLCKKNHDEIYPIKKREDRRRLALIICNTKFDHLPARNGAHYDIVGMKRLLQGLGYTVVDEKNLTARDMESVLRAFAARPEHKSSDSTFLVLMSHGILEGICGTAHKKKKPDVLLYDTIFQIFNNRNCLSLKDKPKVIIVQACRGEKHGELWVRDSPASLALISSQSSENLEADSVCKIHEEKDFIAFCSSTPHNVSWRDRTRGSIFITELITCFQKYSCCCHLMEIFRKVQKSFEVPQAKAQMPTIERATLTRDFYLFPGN

With `Cc1ccc2ncccc2c1` as the compound, how does the outcome read?
The outcome was “inactive”.

`COc1cc(-c2nc(NC(=O)c3cc4cc(C)cc(C)c4n3CC(=O)O)sc2CCC2CCCCC2)c(OC)cc1Cl` was tested. Which AC50 did it give?
The AC50 was 0.91 µM (active).

Which AC50 does the source give for `CC1=C(/C=C/C(C)=C/C=C/C(C)=C/CO)C(C)(C)CCC1` here?
Its AC50 is 39.9 µM (active).

How did the outcome turn out when `Cc1c(C(=O)O)c(O)cc2c1C(=O)c1c(O)c([C@@H]3O[C@H](CO)[C@@H](O)[C@H](O)[C@H]3O)c(O)c(O)c1C2=O` was run?
The outcome was “inactive”.

With `COc1ccc(C)cc1N` as the compound, how does the outcome read?
The outcome was “inactive”.

`CCCCCCCCCCCCCCCCCC(=O)O` was tested. Which AC50 did it give?
The AC50 was 0.719 µM (active).

How did the outcome turn out when `CCc1c(C(=O)NN2CCCCC2)nn(-c2ccc(Cl)cc2Cl)c1-c1ccc(Br)cc1` was run?
The outcome was “inactive”.

For `CC1(C)CC(N=C=O)CC(C)(CN=C=O)C1` (stereo not given), which outcome is on record?
The outcome was “inactive”.

`COc1cc(S(=O)(=O)O)c(C)cc1N=Nc1c(O)ccc2cc(S(=O)(=O)O)ccc12` was tested. Which AC50 did it give?
The AC50 was 19.9 µM (active).

How did the AC50 turn out when `CCCCC(CC)COC(=O)CC(C(=O)OCC(CC)CCCC)S(=O)(=O)O` (stereo not given) was run?
Its AC50 is 15.2 µM (active).
